Measurements taken from PubChem BioAssay.
“And” between values parts separate entries of the source, which are not always exact repeats. Equal entries are not always repeated. The source made the active and inactive calls. Rule as the data show it: active = parasite load remaining mostly below about 12% (no sharp cut-off); inactive = mostly above about 10%. Numbered stars: 1 amine (or outer) side, 2 acyl side, 3 side chain; on linkers, the order of the positions; unused ones are H or OH. Bridge positions count the residues as written; N and C are the ends. Square brackets hold non-standard residues; d marks the D form. Peptide text beside a SMILES is read from it. * marks the point of attachment. Heptanoyl(6-Me) = CC(C)CCCCC(=O)*; X3 = CC(C)C(CN[*:1])C(=O)[*:2]; Dab = NCC[CH](N)C(=O)O

Assay: liver-stage malaria parasite growth inhibition, primary screen, cell-based, HepG2, luciferase luminescence, HepG2 viability (AID 624349);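 also: 100% = mean of DMSO negative control wells on the same plate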
Conditions: P. berghei liver stage in HepG2, luciferase luminescence, concentration not given here; parasite load remaining: stronger effect = lower value; viability: measured here: HepG2 viability without parasites

| SMILES | parasite load remaining | viability |
| --- | --- | --- |
| O=C(O)Cc1c2ccccc2n2c1[nH]c(=O)c1ccccc12 | 35.1% (inactive) | 170% |
| Cn1c(O)c(-c2[nH]c3ccccc3c2N=O)c2ccc(Br)cc21 | 27.7% (inactive) | 171% |
| O=C1c2ccccc2-c2nc3nnnn3nc21 | -1.07% (inactive) | 0.01% |
| CCOc1nc(NC(=O)Cc2cc(OC)ccc2OC)cc(N)c1C#N | 37.8% (inactive) | 72.7% |
| Nc1ncnc2c1cnn2-c1ccccc1 | 72% (inactive) | 108% |
| CC(C)CCCCC(=O)NC(CCN)C(=O)NC(C(=O)NC(CCN)C(=O)NC1CCNC(=O)C(C(C)O)NC(=O)C(CCN)NC(=O)C(CCN)NC(=O)C(C(C)C)CNC(=O)C(CC(C)C)NC(=O)C(CCN)NC1=O)C(C)O (centres undefined) ({Heptanoyl(6-Me)}-[Dab]T[Dab][Dab][Dab]L[X3][Dab][Dab]T; lactam 4-C; configuration not given here) | 68.1% (inactive) | 75.2% |
| COc1cc2ncnc(Nc3cccc(O)c3)c2cc1OC | 52.5% (inactive) | 68.3% |
| COc1ccc(-c2cnc3c(-c4ccsc4)cnn3c2)cc1 | 16.9% (inactive) | 67.4% |
| O=C1NC(=O)C(c2cn(CCCO)c3ncccc23)=C1c1cnccn1 | 39.6% (inactive) | 97.4% |
| O=C1Nc2ccc(Cl)cc2/C1=C/c1cc(Cl)c(O)c(Cl)c1 | 28.5% (inactive) | 82.4% |
| O=C1NC(=NCc2cccs2)S/C1=C\c1ccc2ncccc2c1 | 27.7% (inactive) | 96.3% |
| N#Cc1cnc2cnc(NCc3cccnc3)cc2c1NC1CCCCCC1 | 36% (inactive) | 65.1% |
| O=c1[nH]c(O)c2c1c1c3ccccc3nc1n1cncc21 | 34.3% (inactive) | 93.6% |
| NS(=O)(=O)c1ccc(N=Nc2c(O)[nH]c3ccc(Br)cc23)cc1 | 34% (inactive) | 161% |
| Cc1nc(-c2ccccc2)c(-c2ccncc2)o1 | 46.9% (inactive) | 64.2% |
| Cc1cc(C=C2C(=O)C=CC2=O)cc(C)c1O | 28.7% (inactive) | 70.7% |
| COc1cc2ncnc(Nc3ccc(OCc4ccccc4)cc3)c2cc1OC | 51.2% (inactive) | 119% |
| c1ccc2c(-c3ccncc3)c[nH]c2c1 | 30.9% (inactive) | 66.5% |
| CC(C)(C)c1ccc(S(=O)(=O)Nc2ccc(-n3ccnc3)cc2)cc1 | 37.4% (inactive) | 67.1% |
| CCCCc1c(-c2ccc(OC)cc2)[nH]c2nccnc12 | 34.8% (inactive) | 106% |
| N#CCCc1ccc2c(c1)-c1[nH]c3ccc([N+](=O)[O-])cc3c1CC(=O)N2 | 64.4% (inactive) | 120% |

| SMILES | parasite load remaining | viability |
| --- | --- | --- |
| COC1C=CC23c4cc5c(cc4CN(C[C@H]2O)[C@@H]3C1)OCO5 (some centres undefined) | 2.19% (inactive) | 98.9% |
| O=C1NC(=O)C(c2cn(CCCn3ccnc3)c3ccccc23)=C1Nc1ccccc1 | 35% (inactive) | 61.8% |
| Cn1nc2c3c(cccc31)C(=O)c1ccccc1-2 | 28.1% (inactive) | 83.8% |
| O=C(c1cc2cc(O)ccc2[nH]1)c1cc2cc(O)ccc2[nH]1 | 37.2% (inactive) | 97.4% |
| CC(C)C(CO)Nc1nc(Nc2cccc(Cl)c2)c2ncn(C(C)C)c2n1 (centres undefined) | 30.5% (inactive) | 63.2% |
| Ic1cccc(CSc2nnc(-c3ccncc3)o2)c1 | 20.8% (inactive) | 98.7% |
| CC(C)n1cnc2c(Nc3cccc(Cl)c3)nc(NCCO)nc21 | 37.9% (inactive) | 90.9% |
| O=C(Nc1ccc(Cl)cc1)c1ccccc1NCc1ccncc1 | 39.8% (inactive) | 69% |
| O=C(Nc1ccncc1)Nc1c(Cl)cc(Cl)cc1Cl | 41.9% (inactive) | 65.2% |
| COC1[C@@H](OC)C[C@H](C)[C@@H](OC)C2=CC(=O)C=C(NC(=O)/C(C)=C/C=C\C(OC)[C@@H](OC(N)=O)/C(C)=C/[C@@H]1C)C2=O (some centres undefined) | 25.3% (inactive) | 84.1% |
| O=C1Nc2ccccc2/C1=C\c1c(Cl)[nH]c2ccccc12 | 35% (inactive) | 118% |
| O=c1[nH][nH]c2nnc(-c3c(-c4ccccc4)nn4ccccc34)cc12 | 41.8% (inactive) | 101% |
| O=C(Nc1ccc(-c2cn[nH]c2)cc1)C1COc2ccccc2O1 (centres undefined) | 48.6% (inactive) | 62.7% |
| O=C1NC(=O)c2c1c1c3ccccc3[nH]c1c1[nH]c3cc(Br)ccc3c21 | 60.6% (inactive) | 160% |
| N#C/C(=C(/N)Sc1ccccc1N)c1cccc(C(O)c2ccncc2)c1 (centres undefined) | 49.2% (inactive) | 70% |
| CC[C@@H](CO)Nc1nc(NCc2ccc(-c3ccccn3)cc2)c2ncn(C(C)C)c2n1 | 181% (inactive) | 75.3% |
| NCCCn1cc(C2=C(c3c[nH]c4ccccc34)C(=O)NC2=O)c2ccccc21 | 53.3% (inactive) | 148% |
| CN(C)c1ccc(/C=C2/C(=O)Nc3ccccc32)cc1 | 34.8% (inactive) | 126% |
| Cc1cncc2cccc(S(=O)(=O)N3CCCN(C(=O)CN)C[C@H]3C)c12 | 43.2% (inactive) | 68.1% |
| Nc1nc(Nc2ccc(S(N)(=O)=O)cc2)nn1C(=S)Nc1c(F)cccc1F | 8.25% (active) | 93.1% |
| O=C1Nc2ccc(Br)cc2/C1=C/c1cc2c([nH]1)CCCC2 | 44.1% (inactive) | 66.2% |

| SMILES | parasite load remaining | viability |
| --- | --- | --- |
| O=c1c(O)c(-c2ccc(O)c(O)c2)oc2cc(O)c(O)c(O)c12 | 32.1% (inactive) | 88.8% |
| O=C1C(C2=C3C(=Nc4ccccc43)/C(=C\c3ccc(O)cc3)C2=O)=C2C(=Nc3ccccc32)/C1=C\c1ccc(O)cc1 | 52% (inactive) | 71.2% |
| CCCCn1c2ccc(O)cc2c2c3c(c(-c4ccccc4Cl)cc21)C(=O)NC3=O | 56.2% (inactive) | 74.7% |
| O=C1NC(=O)/C(=C/c2ccc3c(c2)OCO3)S1 | 37.6% (inactive) | 63.8% |
| Nc1c(O)cccc1C(=O)CC(N)C(=O)O (centres undefined) | 62.4% (inactive) | 73.1% |
| N=c1ccn2c(n1)O[C@@H]1C2O[C@H](CO)[C@H]1O (some centres undefined) | 234% (inactive) | 85% |
| O=C(Nc1cccc(Nc2cc(Nc3cccc(C(F)(F)F)c3)ncn2)c1)C1CC1 | 48.9% (inactive) | 163% |
| Cn1cnc2cc3c(Nc4cccc(Br)c4)ncnc3cc21 | 14.5% (inactive) | 165% |
| CCOC(=O)c1c(C)[nH]c(/C=C2\C(=O)Nc3ccccc32)c1C | 39.2% (inactive) | 69.8% |
| CC(C)n1cnc2c(NCc3ccccc3O)nc(NCCCO)nc21 | 37.8% (inactive) | 118% |
| CC[n+]1c(/C=C/N(C)c2ccccc2)n(-c2ccccc2)c2ccc(-c3nc4ccccc4s3)cc21 | 33.2% (inactive) | 152% |
| CCN(CC)CCNC(=O)c1c(C)[nH]c(/C=C2\C(=O)Nc3ccc(Cl)cc32)c1C | 49.7% (inactive) | 69.1% |
| CNc1cc2c(Nc3cccc(Br)c3)ncnc2cn1 | 49.2% (inactive) | 157% |
| NC(=O)Nc1cc(-c2ccccc2)sc1C(N)=O | 74.4% (inactive) | 163% |
| CCCOc1ccc(/C=C2\SC(=O)NC2=O)cc1 | 54.3% (inactive) | 111% |
| COc1ccc2c(c1)c1c3c(c4c5ccccc5n(C)c4c1n2CC(O)CN(C)C)C(=O)NC3=O (centres undefined) | 65.8% (inactive) | 144% |
| N#Cc1c(-c2ccccc2)cc(-c2cc(Br)ccc2O)[nH]c1=O | 30.2% (inactive) | 75.4% |
| Nc1n[nH]c(N)c1N=Nc1ccc(O)cc1 | 23.7% (inactive) | 93.1% |
| O=C(Nc1cccc(Nc2nccc(Nc3cccc(C(F)(F)F)c3)n2)c1)C1CC1 | 36.9% (inactive) and 34.4% (inactive) | 99.7% and 89.6% |
| CCCCc1c(-c2ccc(O)cc2)[nH]c2nccnc12 | 46.4% (inactive) | 112% |
